# According to PubChem BioAssay:
# Activity calls are given as the source filed them.
# Key:
# [1] = system: Plasmodium falciparum Sir2 (PF13_0152, Sir2A); assay: Plasmodium falciparum Sir2A binding compounds – biochemical, small-molecule microarray, 635 nm fluorescence, primary screen (AID 1098); details: fluorescence 635 nm, higher = more signal;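 also: score merges spot fluorescence intensity with its signal-to-noise ratio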
# [2] = probe aDKK1 binding to arrayed compounds – biochemical, biotinylated probe, 635/667 nm fluorescence, primary screen (AID 1099); details: small-molecule microarray, higher = more signal;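 also: score merges 667nm spot fluorescence with signal to noise across triplicate slides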
# [3] = probe aCHRDL2 binding to arrayed compounds – biochemical, biotinylated probe, 635/667 nm fluorescence, primary screen (AID 1100); details: small-molecule microarray, higher = more signal
# [4] = change in splice reporter luminescence, either direction, cell-based, HEK293, spliceosome inhibition project, primary screen (AID 1101); details: HEK293 splicing luciferase reporter, 24 h, higher = more signal, called active from +8 up or from −8 down;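 also: HEK293 cells carrying a splicing-competent luciferase reporter gene; test concentration not given here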
# [5] = biological target: Fibroblast growth factor 10 (Homo sapiens) (UniProt O15520); assay: compounds binding fibroblast growth factor 10 – biochemical, small-molecule microarray, 635 nm fluorescence, primary screen (AID 1102); details: FGF10 binding, fluorescence 635 nm, higher = more signal
# [6] = system: glycogen synthase kinase-3 (GSK3A per assay name; protocol says GSK3B); assay: compounds binding glycogen synthase kinase-3 – biochemical, small-molecule microarray, 635 nm fluorescence, GSK3A, primary screen (AID 1103); details: fluorescence 635 nm, higher = more signal; also: the record names both GSK3A and GSK3B
# [7] = biological target: Epidermal growth factor receptor (Homo sapiens) (UniProt P00533); assay: compounds binding epidermal growth factor receptor – biochemical, small-molecule microarray, 635 nm fluorescence, primary screen (AID 1104); details: EGFR binding, higher = more signal;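 also: score merges 667 nm emission intensity with spot signal to noise over triplicate slides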
# [8] = biological target: Follistatin-related protein 3 (Homo sapiens) (UniProt O95633); assay: compounds binding follistatin-related protein 3 – biochemical, small-molecule microarray, 635 nm fluorescence, primary screen (AID 1105); details: FSTL3 binding, higher = more signal;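 also: score merges emission near 667 nm and signal to noise per printed spot across three slides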
# [9] = biological target: Dickkopf-related protein 1 (Homo sapiens) (UniProt O94907); assay: small molecules binding DKK1 protein – biochemical, small-molecule microarray, 635 nm fluorescence scan, primary screen (AID 1106); details: higher = more signal;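 also: score merges emission near 667 nm with signal to noise over three replicate slides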
# [10] = system: Inhibin beta A chain (activin A); assay: small molecules binding activin A – biochemical, small-molecule microarray, 635 nm fluorescence scan, primary screen (AID 1107); details: INHBA, higher = more signal;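 also: mouse activin A protein probed at 4.33 µg/mL on printed slides; score merges bound-protein fluorescence near 667 nm with spot signal-to-noise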
# [11] = system: Human papillomavirus type 1a protein E7 (residues 44-93); assay: small molecules binding HPV E7 44-93 – biochemical, small-molecule microarray, residues 44-93, 635 nm fluorescence, primary screen (AID 1108); details: fluorescence 635 nm, higher = more signal;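 also: E7 fragment applied at 1 µg/mL in TBST for 1 h at 4 C; score combines spot fluorescence with its signal to noise ratio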
# [12] = hepatitis C replication reporter changes, two-sided – Huh7 cells, luciferase reporter, HCV replication inhibitor project, primary screen (AID 1109); details: Huh7 HCV replicon luciferase reporter, 48 h; higher = more signal;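 also: huh7 hepatoma cells harbouring a luciferase neomycin HCV replicon reporter; luciferase luminescence as measure of HCV replicon replication; test concentration not given here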
# [13] = biological target: Left-right determination factor 2 (Homo sapiens) (UniProt O00292); assay: small molecules binding LEFTY2 protein – biochemical, small-molecule microarray, 635 nm fluorescence scan, primary screen (AID 1110); details: higher = more signal
# [14] = biological target: Calmodulin-1 (Homo sapiens) (UniProt P0DP23); assay: small molecules binding calmodulin-1 with EGTA – biochemical, small-molecule microarray, Cy5-labelled CALM1, profiling panel (AID 1111); details: Cy5-CALM1 binding fluorescence, higher = more signal;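 also: labelled calmodulin applied in Tris saline Tween buffer holding calcium plus EGTA and DTT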
# [15] = biological target: Calmodulin-1 (Homo sapiens) (UniProt P0DP23); assay: small molecules binding Ca-loaded calmodulin-1 – biochemical, small-molecule microarray, Cy5-labelled CALM1, plus calcium, artefact control for SMM control-protein annotation, profiling panel (AID 1112); details: Cy5-CALM1 binding fluorescence, higher = more signal;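 also: score merges spot fluorescence with signal to noise from triplicate slides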
# [16] = probe aWnt5a binding to arrayed compounds – biochemical, biotinylated probe, 635/667 nm fluorescence, primary screen (AID 1113); details: small-molecule microarray, higher = more signal;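 also: score merges 667 nm fluorescence intensity with signal-to-noise per printed feature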
# [17] = probe aShh binding to arrayed compounds – biochemical, biotinylated probe, 635/667 nm fluorescence, primary screen (AID 1114); details: small-molecule microarray, higher = more signal;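 also: probe is biotin-labelled aShh protein from a stem cell growth factor screen; measures binding of labelled protein to compounds printed on the slide; score merges feature fluorescence at 667 nm with signal-to-noise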
# [18] = probe aNog binding to arrayed compounds – biochemical, biotinylated probe, 635/667 nm fluorescence, primary screen (AID 1115); details: small-molecule microarray, higher = more signal;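 also: probe is biotinylated aNog protein used at 0.15 µg/mL for 1 h at 4 C; z-score combines 667 nm fluorescence of each spot with its signal to noise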
# [19] = biological target: Torsin-1A-interacting protein 1 (Homo sapiens) (UniProt Q5JTV8); assay: compound microarray binding of lysate hLAP1 – cell lysate, small-molecule microarray, COS7 lysate, 635/667 nm fluorescence, primary screen (AID 1116); details: 635 nm fluorescence, higher = more signal
# [20] = biological target: Alpha-bungarotoxin (Bungarus multicinctus) (UniProt P60615); assay: compounds binding labelled alpha-BTX control protein – biochemical, small-molecule microarray, Alexa647 label, 635/667 nm fluorescence, artefact control for SMM control protein annotation, profiling panel (AID 1117); details: alpha-BTX-A647 binding fluorescence, higher = more signal
# Chain of Alpha-bungarotoxin (Bungarus multicinctus) (P60615 whole entry, looked up): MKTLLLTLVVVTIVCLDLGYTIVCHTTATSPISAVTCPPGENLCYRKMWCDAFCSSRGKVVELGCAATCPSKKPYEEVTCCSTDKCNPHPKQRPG
# Chain of Epidermal growth factor receptor (Homo sapiens) (P00533 whole entry, looked up): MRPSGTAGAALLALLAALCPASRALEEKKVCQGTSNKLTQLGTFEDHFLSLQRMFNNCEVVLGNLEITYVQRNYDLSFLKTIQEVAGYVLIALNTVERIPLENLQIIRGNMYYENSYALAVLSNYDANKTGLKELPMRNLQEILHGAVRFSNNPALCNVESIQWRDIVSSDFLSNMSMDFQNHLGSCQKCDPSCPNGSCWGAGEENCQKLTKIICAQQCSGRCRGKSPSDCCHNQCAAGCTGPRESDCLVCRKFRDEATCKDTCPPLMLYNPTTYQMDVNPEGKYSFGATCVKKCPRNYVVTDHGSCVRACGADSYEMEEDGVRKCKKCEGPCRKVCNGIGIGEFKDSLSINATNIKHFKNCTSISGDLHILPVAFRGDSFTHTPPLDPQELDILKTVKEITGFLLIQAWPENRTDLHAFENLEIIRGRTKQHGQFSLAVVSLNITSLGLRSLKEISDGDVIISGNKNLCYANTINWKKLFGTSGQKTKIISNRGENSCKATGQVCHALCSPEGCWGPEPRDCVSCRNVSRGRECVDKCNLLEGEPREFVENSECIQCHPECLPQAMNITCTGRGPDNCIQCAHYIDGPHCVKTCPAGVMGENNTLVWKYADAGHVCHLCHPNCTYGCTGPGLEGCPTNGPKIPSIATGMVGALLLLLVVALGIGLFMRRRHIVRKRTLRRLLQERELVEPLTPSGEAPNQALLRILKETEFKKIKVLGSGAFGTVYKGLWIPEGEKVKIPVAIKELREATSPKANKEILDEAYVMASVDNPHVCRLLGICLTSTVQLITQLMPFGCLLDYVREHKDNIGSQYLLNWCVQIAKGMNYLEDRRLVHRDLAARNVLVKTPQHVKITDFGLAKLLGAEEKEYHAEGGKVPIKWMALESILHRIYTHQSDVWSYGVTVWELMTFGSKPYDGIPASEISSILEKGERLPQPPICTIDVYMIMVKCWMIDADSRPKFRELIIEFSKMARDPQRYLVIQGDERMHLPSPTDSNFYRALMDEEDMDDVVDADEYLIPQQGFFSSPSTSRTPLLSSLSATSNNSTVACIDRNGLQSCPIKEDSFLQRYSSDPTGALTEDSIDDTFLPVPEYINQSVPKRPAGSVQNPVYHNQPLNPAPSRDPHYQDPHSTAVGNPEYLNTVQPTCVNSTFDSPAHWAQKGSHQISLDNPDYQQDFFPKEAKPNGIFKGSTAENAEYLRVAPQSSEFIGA
# Chain of Torsin-1A-interacting protein 1 (Homo sapiens) (Q5JTV8 whole entry, looked up): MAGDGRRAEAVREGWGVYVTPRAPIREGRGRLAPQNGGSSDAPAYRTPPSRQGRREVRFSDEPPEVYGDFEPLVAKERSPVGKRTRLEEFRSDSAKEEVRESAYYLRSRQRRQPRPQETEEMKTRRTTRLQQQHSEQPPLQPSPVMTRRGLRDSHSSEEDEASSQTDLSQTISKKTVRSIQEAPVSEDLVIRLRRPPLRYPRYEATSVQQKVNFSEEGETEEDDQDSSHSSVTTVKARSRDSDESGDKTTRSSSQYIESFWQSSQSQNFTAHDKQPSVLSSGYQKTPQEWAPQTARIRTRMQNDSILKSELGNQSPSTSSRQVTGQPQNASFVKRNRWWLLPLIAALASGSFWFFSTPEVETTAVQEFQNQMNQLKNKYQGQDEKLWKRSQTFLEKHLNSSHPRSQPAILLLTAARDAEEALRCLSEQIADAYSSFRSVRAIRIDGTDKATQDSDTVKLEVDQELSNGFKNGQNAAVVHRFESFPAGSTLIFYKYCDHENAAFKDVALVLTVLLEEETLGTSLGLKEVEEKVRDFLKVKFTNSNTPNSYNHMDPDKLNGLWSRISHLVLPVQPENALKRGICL
# Chain of Follistatin-related protein 3 (Homo sapiens) (O95633 whole entry, looked up): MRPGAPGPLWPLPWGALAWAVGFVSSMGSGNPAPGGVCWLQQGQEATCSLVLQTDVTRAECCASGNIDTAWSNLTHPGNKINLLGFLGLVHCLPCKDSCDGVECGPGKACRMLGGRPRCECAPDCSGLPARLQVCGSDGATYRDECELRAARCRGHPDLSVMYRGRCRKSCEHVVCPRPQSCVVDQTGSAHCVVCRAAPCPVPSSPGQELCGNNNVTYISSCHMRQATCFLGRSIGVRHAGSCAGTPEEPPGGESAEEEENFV
# Chain of Dickkopf-related protein 1 (Homo sapiens) (O94907 whole entry, looked up): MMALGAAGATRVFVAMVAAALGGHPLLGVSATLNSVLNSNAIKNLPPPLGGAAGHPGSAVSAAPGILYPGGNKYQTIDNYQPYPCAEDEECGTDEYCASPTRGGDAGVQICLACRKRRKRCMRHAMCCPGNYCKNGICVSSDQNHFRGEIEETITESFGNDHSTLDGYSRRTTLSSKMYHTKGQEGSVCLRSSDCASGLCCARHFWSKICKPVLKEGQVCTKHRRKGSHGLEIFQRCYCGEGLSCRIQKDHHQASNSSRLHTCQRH
# Chain of Left-right determination factor 2 (Homo sapiens) (O00292 whole entry, looked up): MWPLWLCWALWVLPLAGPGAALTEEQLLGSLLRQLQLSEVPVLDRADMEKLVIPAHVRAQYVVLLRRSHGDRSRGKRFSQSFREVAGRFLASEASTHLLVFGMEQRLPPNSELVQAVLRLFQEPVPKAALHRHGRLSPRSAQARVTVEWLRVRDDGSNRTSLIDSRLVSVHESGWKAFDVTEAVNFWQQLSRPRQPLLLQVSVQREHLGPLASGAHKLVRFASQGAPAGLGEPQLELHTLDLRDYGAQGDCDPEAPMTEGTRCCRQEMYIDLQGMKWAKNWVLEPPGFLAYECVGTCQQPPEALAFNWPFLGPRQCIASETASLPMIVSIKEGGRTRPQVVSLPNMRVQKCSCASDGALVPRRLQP
# Chain of Fibroblast growth factor 10 (Homo sapiens) (O15520 whole entry, looked up): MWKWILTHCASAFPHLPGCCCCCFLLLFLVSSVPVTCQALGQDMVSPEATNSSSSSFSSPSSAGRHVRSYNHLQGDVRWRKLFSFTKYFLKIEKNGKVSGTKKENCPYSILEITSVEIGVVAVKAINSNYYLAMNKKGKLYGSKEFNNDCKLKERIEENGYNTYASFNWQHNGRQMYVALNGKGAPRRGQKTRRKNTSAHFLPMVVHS
Structure (SMILES),composite z-score [1],composite z-score [2],composite z-score [3],z-score [4],composite z-score [5],composite z-score [6],composite z-score [7],composite z-score [8],composite z-score [9],composite z-score [10],composite z-score [11],z-score [12],composite z-score [13],composite z-score [14],composite z-score [15],composite z-score [16],composite z-score [17],composite z-score [18],composite z-score [19],composite z-score [20]
O=c1cccc(-c2ccc3ccccc3c2)o1,-0.271,0.216,0.591,-0.823 (inactive),-0.0487,-0.964,0.0697,-0.0172,-0.139,1.15,-0.0853,0.0929,-0.135,-0.545,0.03,-0.184,-0.136,-0.219,0.407,0.687
COc1cc(NN2C(C(O)c3ccccc3)C=CC3C(=O)N(c4ccccc4)C(=O)C32)cc(OC)c1OC (stereo not given),1.53,0.256,0.862,-0.412 (inactive),1.28,1.14,0.257,1.47,0.0142,0.706,1.49,-1.28,0.265,1.36,-0.356,0.216,0.302,0.539,0.804,0.585
CC(=O)NCCCC[C@@H]1NC(=O)[C@@H]2C[C@H](C(=O)NCCCCCC[N+](C)(C)C)[C@H](c3cccc(OCCO)c3)N2C1=O,1.13,-0.145,-0.0962,-0.0513 (inactive),1.23,1.27,0.341,1.25,1.45,0.811,1.39,0.625,0.996,-0.145,-0.711,0.158,0.0181,-0.0585,1.05,1.75
CC(C)N1C(=O)c2ccccc2[C@](C)(C(=O)NCCCN(C)C)[C@@H]1c1ccc(CO)cc1,0.928,0.466,0.665,-0.297 (inactive),-0.543,1.4,-0.968,-0.749,-1.78,0.814,-0.0305,-0.104,-0.553,0.0958,-0.0609,-0.152,-0.214,-0.546,4.42,1.28
[N-]=[N+]=NCc1ccccc1[C@@H]1OC(c2ccc(OCCCO)cc2)=N[C@]1(Cc1ccccc1)C(=O)O,1.03,0.175,0.917,-0.013 (inactive),0.661,0.294,-0.321,-0.086,-0.617,1.2,1.38,-0.297,-0.252,1.14,0.518,-0.0479,0.0711,-0.419,0.767,0.865
